About 79,000 compounds went through this panel and 15% of them were active in at least one assay; those are over-represented in the sample as a whole. Calls of active or inactive are those of the source. Cut-off read from the data, not from the text of the source: active = growth inhibition above about 70%; inactive = the rest.
Assays:
[1] = NCI Yeast Anticancer Drug Screen. Data for the rad52 strain (AID 147);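 note: 0% = growth of vehicle-treated control cultures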; settings: S. cerevisiae rad52 mutant growth inhibition, hits give high values
How it was run: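 Genetically altered yeast (DNA damage repair defect) treated with compound; inhibition calculated relative to vehicle.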

[2] = NCI Yeast Anticancer Drug Screen. Data for the wt1 strain (AID 149);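 note: 0% = growth of vehicle-treated wt1 cultures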; settings: S. cerevisiae wt1 strain (SPY 50644) growth inhibition, hits give high values
How it was run: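 wt1 strain grown with compound or vehicle; inhibition taken from the growth difference.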

[3] = NCI Yeast Anticancer Drug Screen. Data for the rad50EPP+ strain (AID 151);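 note: 0% = growth of vehicle-treated control cultures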; settings: S. cerevisiae rad50 mutant strain, hits give high values
How it was run: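 Strain rad50EPP+; compound exposure; % growth inhibition vs vehicle.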

[4] = NCI Yeast Anticancer Drug Screen. Data for the rad50 strain (AID 155);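 note: 0% = growth of vehicle-only cultures of the same strain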; settings: S. cerevisiae rad50 strain growth inhibition, hits give high values
How it was run: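 DNA repair mutant yeast, compound exposure, growth read-out; inhibition is taken relative to vehicle.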

[5] = NCI Yeast Anticancer Drug Screen. Data for the mec2-1 strain (AID 157); settings: S. cerevisiae mec2-1 strain, hits give high values
How it was run: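 Cells of the genetically defined mec2-1 yeast strain are incubated with test compound. Inhibition of growth is calculated against vehicle-treated controls.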

[6] = NCI Yeast Anticancer Drug Screen. Data for the rad14 strain (AID 159);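 note: 0% = growth of vehicle-treated control cultures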; settings: S. cerevisiae rad14 strain growth inhibition, hits give high values
How it was run: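 DNA repair-defective yeast, compound-exposed; % growth inhibition derived by comparison with vehicle-treated controls.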

[7] = NCI Yeast Anticancer Drug Screen. Data for the sgs1 mgt1 strain (AID 161);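 note: 0% = growth of cultures given vehicle only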; settings: S. cerevisiae sgs1 mgt1 strain, hits give high values
How it was run: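 Inhibition of yeast growth, normalised to vehicle-treated controls, is reported for a strain bearing genetic alterations in DNA damage repair.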

[8] = NCI Yeast Anticancer Drug Screen. Data for the CLN2oe strain (AID 163);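 note: 0% = growth of vehicle-only control cultures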; settings: S. cerevisiae CLN2oe strain, hits give high values
How it was run: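 Strain altered in cell-cycle control, incubated with compound; growth compared to solvent-treated controls.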

[9] = NCI Yeast Anticancer Drug Screen. Data for the cln2 rad14 strain (AID 165);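 note: 0% = growth equal to vehicle treated cultures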; settings: S. cerevisiae cln2 rad14 strain, hits give high values
How it was run: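 The screen exposed genetically defined yeast (cln2 rad14) to test compounds and scored growth inhibition relative to vehicle-treated controls.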

[10] = NCI Yeast Anticancer Drug Screen. Data for the bub3 strain (AID 167); settings: S. cerevisiae bub3 mutant strain, hits give high values
How it was run: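 In this screen, a yeast mutant lacking normal mitotic checkpoint function is challenged with compound. Relative growth versus vehicle gives the inhibition value.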

[11] = NCI Yeast Anticancer Drug Screen. Data for the wt2 strain (AID 169);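 note: 0% = growth of vehicle-treated yeast cultures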; settings: S. cerevisiae wt2 strain growth inhibition, hits give high values
How it was run: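 Steps: yeast strain treated with compound; growth recorded; inhibition calculated relative to cultures given vehicle alone.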

[12] = NCI Yeast Anticancer Drug Screen. Data for the mlh1 strain (AID 171);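 note: 0% = growth of vehicle-treated control cultures of the same strain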; settings: S. cerevisiae mlh1 strain growth inhibition, hits give high values
How it was run: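 Yeast screen: mutant strain plus compound, growth scored against vehicle control wells.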

[13] = NCI Yeast Anticancer Drug Screen. Data for the sgs1 strain (AID 173);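 note: 0% = growth of vehicle-only control cultures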; settings: S. cerevisiae sgs1 mutant, hits give high values
How it was run: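 Inhibition of yeast growth served as the measure. The mutant strain was treated with each compound, and growth was normalised to cultures receiving vehicle alone.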

[14] = NCI Yeast Anticancer Drug Screen. Data for the mlh1 rad18 strain (AID 175); settings: S. cerevisiae mlh1 rad18 strain growth inhibition, hits give high values
How it was run: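 Compound-treated yeast growth, normalised to vehicle controls. Strain bears defined DNA repair mutations.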

[15] = NCI Yeast Anticancer Drug Screen. Data for the rad18 strain (AID 177); settings: S. cerevisiae rad18 mutant growth inhibition, hits give high values
How it was run: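 Inhibition values reflect reduced yeast growth compared with vehicle-treated controls, using a strain engineered with a DNA damage repair defect.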

[16] = at 5.0 µM (retest, dose inferred, filed as 0.5)
[17] = at 50.0 µM (retest, dose inferred, filed as 5.0)

Measured: growth inhibition

O=C1C=CC(=Nc2cccc3c2-c2ccccc2C3=O)O1
active: [1]; at 33.0 µM 97% | [1]; at 100.0 µM 98% | [2]; at 33.0 µM 99% | [2]; at 100.0 µM 99% | [3]; at 33.0 µM 89% | [3]; at 100.0 µM 97% | [4]; at 11.0 µM 79% | [4]; at 33.0 µM 98% | [4]; [17] 99% | [4]; at 50.0 µM 99.5% | [4]; at 100.0 µM 97% | [5]; at 11.0 µM 75% | [5]; at 33.0 µM 99% | [5]; [17] 99% | [5]; at 50.0 µM 99.5% | [5]; at 100.0 µM 99% | [6]; at 11.0 µM 94% | [6]; at 33.0 µM 99% | [6]; at 100.0 µM 98% | [7]; [17] 99% | [7]; at 50.0 µM 99.6% | [8]; at 33.0 µM 99% | [8]; at 100.0 µM 98% | [9]; [17] 99% | [9]; at 50.0 µM 98.7% | [10]; at 11.0 µM 72% | [10]; at 33.0 µM 97% | [10]; [17] 99% | [10]; at 50.0 µM 99.7% | [10]; at 100.0 µM 98% | [11]; at 11.0 µM 79% | [11]; at 33.0 µM 99% | [11]; at 100.0 µM 99% | [12]; at 11.0 µM 84% | [12]; at 33.0 µM 99% | [12]; at 100.0 µM 99% | [13]; at 11.0 µM 83% | [13]; at 33.0 µM 99% | [13]; at 100.0 µM 99% | [14]; [17] 99% | [14]; at 50.0 µM 85% | [15]; at 11.0 µM 83% | [15]; at 33.0 µM 99% | [15]; at 100.0 µM 98%
inactive: [1]; at 1.2 µM 3% | [1]; at 3.7 µM 16% | [1]; at 11.0 µM 67% | [2]; at 1.2 µM -2% | [2]; at 3.7 µM 8% | [2]; at 11.0 µM 42% | [3]; at 1.2 µM 4% | [3]; at 3.7 µM 24% | [3]; at 11.0 µM 61% | [4]; at 1.2 µM 3% | [4]; at 3.7 µM 19% | [4]; [16] 26% | [5]; at 1.2 µM 6% | [5]; at 3.7 µM 23% | [5]; [16] 36% | [6]; at 1.2 µM 5% | [6]; at 3.7 µM 18% | [7]; [16] 36% | [8]; at 1.2 µM -3% | [8]; at 3.7 µM 5% | [8]; at 11.0 µM 60% | [9]; [16] 14% | [10]; at 1.2 µM -7% | [10]; at 3.7 µM 0% | [10]; [16] 14% | [11]; at 1.2 µM -3% | [11]; at 3.7 µM 12% | [12]; at 1.2 µM 7% | [12]; at 3.7 µM 18% | [13]; at 1.2 µM 7% | [13]; at 3.7 µM 25% | [14]; [16] 28% | [15]; at 1.2 µM 8% | [15]; at 3.7 µM 23%

O=C(/N=N/C(=O)Oc1ccccc1)Oc1ccccc1
inactive: [1]; at 1.2 µM -49% | [1]; at 3.7 µM -54% | [1]; at 11.0 µM -52% | [1]; at 33.0 µM -38% | [1]; at 100.0 µM 24% | [2]; at 1.2 µM -57% | [2]; at 3.7 µM -51% | [2]; at 11.0 µM -46% | [2]; at 33.0 µM -32% | [2]; at 100.0 µM 37% | [3]; at 1.2 µM -87% | [3]; at 3.7 µM -110% | [3]; at 11.0 µM -106% | [3]; at 33.0 µM -46% | [3]; at 100.0 µM -82% | [4]; at 1.2 µM -81% | [4]; at 3.7 µM -66% | [4]; [16] 30% | [4]; at 11.0 µM -107% | [4]; at 33.0 µM -40% | [4]; at 50.0 µM 56.4% | [4]; at 100.0 µM 45% | [5]; at 1.2 µM -97% | [5]; at 3.7 µM -47% | [5]; [16] 53% | [5]; at 11.0 µM -87% | [5]; at 33.0 µM -52% | [5]; at 50.0 µM 8.5% | [5]; at 100.0 µM -16% | [6]; at 1.2 µM -26% | [6]; at 3.7 µM -26% | [6]; at 11.0 µM -10% | [6]; at 33.0 µM -15% | [6]; at 100.0 µM 5% | [7]; [16] -29% | [7]; [17] 39% | [7]; at 50.0 µM 48.6% | [8]; at 1.2 µM 9% | [8]; at 3.7 µM 22% | [8]; at 11.0 µM 16% | [8]; at 33.0 µM 40% | [8]; at 100.0 µM 40% | [9]; [16] 5% | [9]; [17] 59% | [9]; at 50.0 µM 43.6% | [10]; at 1.2 µM -25% | [10]; at 3.7 µM -29% | [10]; [16] 50% | [10]; at 11.0 µM -17% | [10]; at 33.0 µM 2% | [10]; [17] 69% | [10]; at 50.0 µM 55% | [10]; at 100.0 µM 65% | [12]; at 1.2 µM -70% | [12]; at 3.7 µM -85% | [12]; at 11.0 µM -78% | [12]; at 33.0 µM -44% | [12]; at 100.0 µM 3% | [13]; at 1.2 µM -78% | [13]; at 3.7 µM -80% | [13]; at 11.0 µM -35% | [13]; at 33.0 µM -27% | [13]; at 100.0 µM 59% | [14]; [16] 44% | [14]; at 50.0 µM 49% | [15]; at 1.2 µM -44% | [15]; at 3.7 µM -72% | [15]; at 11.0 µM -72% | [15]; at 33.0 µM -58% | [15]; at 100.0 µM 45%
active: [4]; [17] 96% | [5]; [17] 97% | [14]; [17] 98%

From PubChem BioAssay (NCI)
